Experimental data from PubChem BioAssay.
Values joined by “and” are separate entries in the source; they are usually repeats but may differ in a detail not shown here. Equal values may be shown once. Active and inactive are the calls of the source. Rule as the data show it, unless noted: active = inhibition above about 80%; inactive = the rest.

Assays:
[1] = growth inhibition, single agents and combos, UWB1.289, cell-based, BGB or cisplatin combos, synergistic combos for chromothripsis tumors (AID 1671456); details: UWB1.289 ovarian carcinoma cells, stronger effect = higher value;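 also: cells exposed to compound for four days; 0% = vehicle DMSO and 100% = killing by high DMSO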
[2] = growth inhibition, single agents and combos, LFS_MB_2R, cell-based, cisplatin combos, synergistic combos for chromothripsis tumors (AID 1671457); details: LFS_MB_2R medulloblastoma cells, stronger effect = higher value;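 also: cells exposed to compound for four days before readout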
[3] = growth inhibition, MDA-MB-436, cell-based, BGB or cisplatin combos, synergistic combos for chromothripsis tumors (AID 1671458; call rule not given here;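 also: cells exposed for 96 hours; 0% = vehicle DMSO and 100% = killing by high DMSO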); details: MDA-MB-436 breast carcinoma growth inhibition, drug combinations, stronger effect = higher value
[4] = UWB1.289_BRCA1 ovarian cancer growth, cell-based, BGB or cisplatin combinations (AID 1671459); details: UWB1.289 BRCA1 ovarian carcinoma, drug combinations, stronger effect = higher value
[5] = drug combination toxicity in non-malignant astrocytes – cell-based, BGB or cisplatin IC20 combos, cytotoxicity control for chromothriptic childhood tumor combination screen (AID 1671460); details: Human astrocytes, viability inhibition, drug combinations, at 0.5 µM, stronger effect = higher value;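 also: cells exposed to compounds for 96 hours before viability readout; 0% = vehicle and 100% = killing control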
[6] = BT084 cell growth, single and combined drugs, ICGC_MB145, cisplatin and BGB IC40 combos (AID 1671461); details: BT084 medulloblastoma cells, drug combinations, stronger effect = higher value;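 also: cells exposed to drugs for 96 hours; 0% = vehicle DMSO and 100% = high DMSO full killing control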
[7] = RCMB18 cell growth, single agent and combined, cisplatin and BGB IC40 combos (AID 1671462); details: RCMB18 medulloblastoma cells, stronger effect = higher value;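 also: cells exposed to compound for four days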
[8] = CRL1545 cell growth, single agent and combined, cisplatin and BGB IC20 combos (AID 1671464); details: CRL1545 osteosarcoma cells, stronger effect = higher value;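 also: cells exposed to compound for 96 hours before readout; 0% = vehicle DMSO and 100% = high DMSO killing control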
[9] = measured here: inhibition with BGB combination, at 0.05 µM
[10] = measured here: inhibition with cisplatin combination, at 0.05 µM
[11] = measured here: combination with cisplatin, at 0.5 µM
[12] = measured here: combination with cisplatin, at 5 µM
[13] = measured here: BGB combination, at 0.5 µM
[14] = measured here: BGB combination, at 5 µM
[15] = measured here: cisplatin combination, at 0.5 µM
[16] = measured here: cisplatin combination, at 5 µM
[17] = BGB combination, concentration series, at 5 µM
[18] = cisplatin combination, concentration series, at 5 µM
[19] = measured here: combo with BGB IC20
[20] = measured here: combo with cisplatin IC20
[21] = cisplatin combination, at 0.5 µM
[22] = measured here: BGB IC40 combination 0.05 uM, at 0.05 µM
[23] = measured here: BGB IC40 combination, at 0.05 µM
[24] = measured here: with BGB IC20 combination, at 0.5 µM
[25] = measured here: with cisplatin IC20 combination, at 0.5 µM

In the case of CCn1cc(C(=O)O)c(=O)c2cc(F)c(N3CCNCC3)nc21, the inhibition ([1]; at 0.5 µM) is reported as -10.7% (inactive) and 1.4% (inactive), the inhibition [1, 9] is reported as -29.8% and -21.6% and the inhibition [1, 10] is reported as -19.7% and -11.2%. For the same compound, the inhibition ([2]; at 0.5 µM) was -18.7% (inactive) and -16.6% (inactive), the inhibition [2, 11] was -8.22% and -12.2% and the inhibition [2, 12] was -10.3% and -8.58%. For the same compound, the inhibition ([3]; at 0.5 µM) was -9.05% (inactive) and -13.8% (inactive), the inhibition [3, 13] was -10.2% and -4.34% and the inhibition [3, 14] was -20.2% and -12.6%. For the same compound, the inhibition [3, 15] was -12.3% and -35.3%, the inhibition [3, 16] was -9.88% and -14.8% and the inhibition [4, 17] was -1.06% and 7.56%. For the same compound, the inhibition ([4]; at 0.5 µM) was -12.5% (inactive) and 3.88% (inactive), the inhibition [4, 18] was 0.876% and 19.6% and the inhibition [5] was 8.11% (inactive) and 6.08% (inactive). For the same compound, the inhibition [5, 19] was 13.6% and -6.3%, the inhibition [5, 20] was -5.13% and 23.3% and the inhibition ([6]; at 0.5 µM) was -14.2% (inactive). The inhibition [6, 21] was -20.2% and 4.87%, the inhibition ([6]; cisplatin combination, at 5 µM) was -328% and -22.3% and the inhibition [6, 22] was -15.2% and 5.81%. The inhibition ([6]; single agent, at 5 µM) was -15.6% and -14.8%, the inhibition ([7]; at 0.5 µM) was -23.5% (inactive) and -3.9% (inactive) and the inhibition ([7]; cisplatin combo, at 5 µM) was -47.1% and 18.7%. For the same compound, the inhibition [7, 23] was -10.4% and 1.16%, the inhibition [7, 11] was -40.4% and 9.59% and the inhibition ([7]; single agent, at 5 µM) was -15.2% and -21.3%. The inhibition ([8]; at 0.5 µM) was 9.99% (inactive) and 6.3% (inactive), the inhibition [8, 24] was -15.9% and 0.601% and the inhibition [8, 25] was 21.7% and 9.15%. The inhibition ([8]; single agent, at 0.05 µM) was -9.98% and 9.98% and the inhibition ([8]; single agent, at 5 µM) was -24.6% and 24.3%.
In the case of CCn1cc(C(=O)O)c(=O)c2cc3c(cc21)OCO3, the inhibition ([1]; at 0.5 µM) is reported as 2.29% (inactive), the inhibition [1, 9] is reported as -2.14% and the inhibition [1, 10] is reported as -6.63%. For the same compound, the inhibition ([2]; at 0.5 µM) was -21.9% (inactive), the inhibition [2, 11] was -20.2% and the inhibition [2, 12] was -21.2%. For the same compound, the inhibition ([3]; at 0.5 µM) was -14.4% (inactive), the inhibition [3, 13] was -16.2% and the inhibition [3, 14] was -18.6%. It also gave an inhibition [3, 15] of -20.7%, an inhibition [3, 16] of -20.6% and an inhibition [4, 17] of -2.14%. For the same compound, the inhibition ([4]; at 0.5 µM) was 1.91% (inactive), the inhibition [4, 18] was 15.4% and the inhibition [5] was -0.34% (inactive). For the same compound, the inhibition [5, 19] was 2.16%, the inhibition [5, 20] was -8.86% and the inhibition ([6]; at 0.5 µM) was -9.83% (inactive). The inhibition [6, 21] was 15.9%, the inhibition ([6]; cisplatin combination, at 5 µM) was -11.8% and the inhibition [6, 22] was 27.5%. For the same compound, the inhibition ([6]; single agent, at 5 µM) was -16.8%, the inhibition ([7]; at 0.5 µM) was -3.66% (inactive) and the inhibition ([7]; cisplatin combo, at 5 µM) was 2.43%. The inhibition [7, 23] was -11.1%, the inhibition [7, 11] was 16.7% and the inhibition ([7]; single agent, at 5 µM) was -9.78%. The inhibition ([8]; at 0.5 µM) was -6.67% (inactive), the inhibition [8, 24] was -7.74% and the inhibition [8, 25] was -6.13%. The inhibition ([8]; single agent, at 0.05 µM) was 12.4% and the inhibition ([8]; single agent, at 5 µM) was 12.2%.
With O=NN(CCCl)C(=O)NC1CCCCC1 the inhibition ([1]; at 0.5 µM) was -3.74% (inactive) and -1.89% (inactive), the inhibition [1, 9] was -37.8% and -16.5% and the inhibition [1, 10] was -17.9% and -15%. For the same compound, the inhibition ([2]; at 0.5 µM) was -23.1% (inactive) and -22.9% (inactive), the inhibition [2, 11] was -21.1% and -18.8% and the inhibition [2, 12] was -70.5% and -18.7%. For the same compound, the inhibition ([3]; at 0.5 µM) was -40.6% (inactive) and -11.5% (inactive), the inhibition [3, 13] was -36.9% and -5.88% and the inhibition [3, 14] was -35% and -10.4%. The inhibition [3, 15] was -61.4% and -18.5%, the inhibition [3, 16] was -41.1% and -14.2% and the inhibition [4, 17] was -29.6% and 11.3%. For the same compound, the inhibition ([4]; at 0.5 µM) was -16.2% (inactive) and 2.2% (inactive), the inhibition [4, 18] was 3.2% and 10.4% and the inhibition [5] was -9.22% (inactive) and 7.1% (inactive). For the same compound, the inhibition [5, 19] was -20% and 5.8%, the inhibition [5, 20] was -3.02% and 3.4% and the inhibition ([6]; at 0.5 µM) was -34.8% (inactive) and -13.6% (inactive). The inhibition [6, 21] was -11.4% and -21.6%, the inhibition ([6]; cisplatin combination, at 5 µM) was 1.31% and -15.5% and the inhibition [6, 22] was -11% and -18.6%. For the same compound, the inhibition ([6]; single agent, at 5 µM) was -27.6% and -16%, the inhibition ([7]; at 0.5 µM) was -19.6% (inactive) and -7.56% (inactive) and the inhibition ([7]; cisplatin combo, at 5 µM) was -8.32% and -2.07%. The inhibition [7, 23] was 3.33% and -8.31%, the inhibition [7, 11] was -12.9% and 7.07% and the inhibition ([7]; single agent, at 5 µM) was -26.9% and -32.7%. For the same compound, the inhibition ([8]; at 0.5 µM) was -41.9% (inactive) and 12.8% (inactive), the inhibition [8, 24] was -11.7% and 21.6% and the inhibition [8, 25] was -60.6% and 8.43%. For the same compound, the inhibition ([8]; single agent, at 0.05 µM) was -56.9% and 27.3% and the inhibition ([8]; single agent, at 5 µM) was -2.19% and 10%.
